From PubChem BioAssay AID624134 (Broad Institute, 2012)
About 1,100 (69%) of roughly 1,600 compounds were called active. So high a share suggests a set chosen from earlier hits. A selection follows. Measured potencies and affinities stand elsewhere. Records with an inconclusive call do not appear.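 Rule for the calls: active = signal drop with fitted half-maximal concentration no higher than twice the top valid tested concentration; inconclusive = flat curve with 30 to 70% signal loss, or poor fit; inactive = the rest, including signal rises and flat curves within 30%.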

Assay: loss of viability in HepG2 cells – cell-based, CellTiter-Glo, cherry-picked, cytotoxicity control for Shn3 inhibitor project, dose response (AID 624134)
Conditions: CellTiter-Glo ATP luminescence, 48 h; series mostly up to 35 µM

Row | SMILES | outcome
1 | CC(C)CCNC(=O)c1cc2c(=O)[nH]c3ccccc3c2s1 | inactive
2 | Cc1ccc(OC(=O)CCC(=O)Oc2ccc(C)cc2C)c(C)c1 | inactive
3 | CCCC(c1nnnn1Cc1ccc(OC)cc1)N1CCN(c2ccccc2)CC1 (stereo not given) | inactive
4 | CCOC(=O)C1CCN(C(=O)c2ccc(OCC(=O)Nc3cccc(C(F)(F)F)c3)c(OC)c2)CC1 | inactive
5 | Cc1ccccc1N/C(=N/S(=O)(=O)c1ccccc1)c1ccc(F)cc1 | inactive
6 | CCOC(=O)C1CCCN(S(=O)(=O)c2ccc(S(=O)(=O)N(CC)CC)cc2)C1 (stereo not given) | inactive
7 | Cc1ccc(CNC(=O)CSc2c3c(nc4ccc(Cl)cc24)CCCC3)o1 | inactive
8 | CCOc1cc(/C=C2\C(=O)ON=C2C)ccc1OCc1ccccc1 | inactive
9 | CC1=NOC(=O)/C1=C\c1ccc(-c2cc(Cl)ccc2Cl)o1 | inactive
10 | O=C(CSc1nc2c(c(=O)n1-c1ccc(Br)cc1)SCC2)NCc1ccco1 | inactive
11 | Cc1cc(-n2c(C)cc(C(=O)CSc3nncn3C)c2C)no1 | inactive
12 | CCCC(=O)NC(=S)Nc1ccc(N2CCN(C(=O)c3cccs3)CC2)cc1 | inactive
13 | O=C(NCCc1ccccc1)c1ccc2c(c1)OCCO2 | inactive
14 | CCOC(=O)c1sc(NC(=O)CCCn2nc([N+](=O)[O-])c(Cl)c2C)c(C(=O)OCC)c1C | inactive
15 | CCOC(=O)c1c(NC(=O)c2nn(CC)cc2Br)sc(C)c1C | inactive
16 | COc1ccccc1N1CCN(c2ncc(C(=O)N3CCN(c4cccc(Cl)c4)CC3)c3ccccc23)CC1 | inactive
17 | O=C(Nc1cccc(S(=O)(=O)NC2=NCCC2)c1)C1CC(=O)N(c2ccc3c(c2)OCCO3)C1 (stereo not given) | inactive
18 | C=C1C(=O)[C@@]23[C@H](O)C[C@@H]4C(C)(C)CC[C@H](O)[C@]4(C)[C@@H]2C[C@H](O)[C@@H]1[C@H]3O | inactive
19 | O=C(CSc1nc2[nH]ncc2c(=O)[nH]1)Nc1ccccc1C(F)(F)F | inactive
20 | CCc1c(O)nc(SCC(=O)Nc2ccccc2)n(-c2ccccc2)c1=O | inactive

Row | SMILES | outcome
21 | O=C(NCCNC(=O)Oc1cccc2ccccc12)Oc1cccc2ccccc12 | inactive
22 | COc1cc2ncnc(N[C@H](C)c3ccccc3)c2cc1OC | inactive
23 | Cc1cc(C)n(-c2cc(-n3nc(C)cc3C)ncn2)n1 | inactive
24 | CS(=O)(=O)c1ccc(C(=O)OCC(=O)N2CCOCC2)cc1[N+](=O)[O-] | inactive
25 | CCn1c(C)cc(C(=O)COC(=O)c2ccccc2[N+](=O)[O-])c1C | inactive
26 | COc1ccc(C(=O)OCC(=O)Nc2ncc([N+](=O)[O-])s2)cc1OC | inactive
27 | C=C1C(=O)C23C(O)C1CCC2C12COC3(O)C(O)C1C(C)(C)CCC2O (stereo not given) | inactive
28 | CCO[C@@H]1OC(C(=O)NC2CC2)=C[C@H](c2coc3ccccc3c2=O)[C@H]1CCCO | inactive
29 | CCCCCCCCCCOC(=O)Cn1c(COc2ccc(OC)cc2)[n+](C)c2ccccc21 | inactive
30 | CSc1cccc(NC(=O)N2CCCC(CNS(=O)(=O)Cc3ccccc3)C2)c1 (stereo not given) | inactive
31 | Cc1nc2ncnn2c(C)c1Cc1cccc(F)c1 | inactive
32 | CC(C)=CCC/C(C)=C/CNC(=O)C[C@H]1C[C@H](C(=O)N2CCOCC2)[C@@]2(C)c3[nH]c4cc(CCC(=O)N(C)C)ccc4c3CCN2C1=O | inactive
33 | CCC(=O)c1cn(CC(=O)Nc2cccc(C)c2C)c2ccccc12 | inactive
34 | O=C(Cn1cc(C(=O)C2CC2)c2ccccc21)Nc1ccccc1Cl | inactive
35 | CCN(CC)C(=S)Sc1c(-c2ccccc2)c2cc(Cl)ccc2[nH]c1=O | inactive
36 | O=C(Nc1ccc(S(=O)(=O)N2CCN(Cc3ccccc3)CC2)cc1)c1cnccn1 | inactive
37 | O=C(COC(=O)c1n[nH]c2ccccc12)Nc1ccc(S(=O)(=O)N2CCCC2)cc1 | inactive
38 | COc1ccc(NS(=O)(=O)c2ccc(NC(=O)C(CCSC)NC(N)=O)cc2)cc1 (stereo not given) | inactive
39 | COc1ccc(C(=O)NNC(=O)c2cccc(S(=O)(=O)N3CCOCC3)c2)cc1 | inactive
40 | O=C(CCS(=O)(=O)c1ccccc1)Nc1nc2c(s1)CCCC2 | inactive

Row | SMILES | outcome
41 | COc1ccccc1/C=C1\CCCC2=C1Nc1nnnn1C2c1ccccc1OC (stereo not given) | inactive
42 | O=C(O)c1cccc(COc2ccccc2Cl)c1 | inactive
43 | O=C(O)c1cccc(COc2ccc(CO)cc2Cl)c1 | inactive
44 | CCN(CC)Cc1c(O)ccc2c1O/C(=C\C=C\c1ccccc1)C2=O | inactive
45 | Cc1ccc(-c2ccc(/C=C3\C(=O)ON=C3c3ccccc3)o2)c([N+](=O)[O-])c1 | inactive
46 | Cc1ccc(NC(=O)C2CCCN(S(=O)(=O)c3c(C)noc3C)C2)cc1 (stereo not given) | inactive
47 | Cc1csc(=O)n1CCC(=O)N(C)Cc1c(F)cccc1Cl | inactive
48 | CCn1cc(CNCc2cn(-c3ccccc3C)nc2-c2ccc(OC)c(F)c2)cn1 | inactive
49 | CCN(CC)S(=O)(=O)c1ccc(N2CCOCC2)c(NC(=O)c2nn(C(C)C)c(=O)c3ccccc23)c1 | inactive
50 | CCOC(=O)C1CCN(c2cc3c(cc2NC(=O)c2ccccc2Br)n(C)c(=O)n3C)CC1 | inactive
51 | CC[C@]12c3[nH]c4cc(CCC(=O)N(C)C)ccc4c3CCN1C(=O)[C@@H](CC(=O)NC/C=C(\C)CCC=C(C)C)C[C@@H]2C(=O)N1CCN(C(=O)c2ccco2)CC1 | inactive
52 | COc1ccc(-c2cc(C(F)(F)F)nc(S(=O)(=O)CCCC(=O)Nc3cccnc3Cl)n2)cc1OC | inactive
53 | COc1ccc([C@H]2CC(=O)C=C(c3ccc4c(c3)OCO4)C2)cc1OC | inactive
54 | COc1cc(C(=O)OCC(=O)NC2CCCCCC2)ccc1OCC(C)C | inactive
55 | CC(=O)OCC(=O)[C@@]1(O)CC[C@H]2[C@@H]3CCC4=CC(=O)CC[C@]4(C)[C@H]3C(=O)C[C@@]21C | inactive
56 | COc1ccc(S(=O)(=O)N2CCOCC2)cc1NC(=O)COC(=O)CC1CC2CCC1C2 (stereo not given) | inactive
57 | Nc1c(Br)cc2c(c1Br)C(O)c1ccccc1-2 (stereo not given) | inactive
58 | CN(C)c1ncnc2c1C(c1ccccc1)C(C)(C)O2 (stereo not given) | inactive
59 | COc1cc(OC)cc(C(=O)OCC(=O)Nc2ccc(F)cc2F)c1 | inactive
60 | COc1ccc(OC)c(NC(=O)c2cc(-c3cc(F)ccc3OCC3CCCO3)n[nH]2)c1 (stereo not given) | inactive
